HT1080-NT tox: kills 2HG-producing HT-1080-NT fibrosarcoma cells | 360,000 compounds, 1.6% hits | HT-1080-NT fibrosarcoma viability, CellTiter-Glo ATP luminescence, 48 h | Potency, µM (doses to about 46.1 µM), inactives show top-dose activity, negative = less viability, actives largely listed as cytotoxic;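 note: NT is the 2HG producing partner of a matched IDH1 knockdown line; potency is the fitted concentration of half-maximal effect; 0% = DMSO-treated cells and -100% = media-only wells without cells; nearly all actives have a fitted effect of over 55% in size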
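Luminescent CellTiter-Glo readout after 48 hours of compound exposure at 37 degrees C defined viability of HT-1080-NT cells. Activity was normalized to DMSO wells and cell-free media wells; concentration-response curves were fitted and assigned curve classes.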
TDP1 cell CPT: DT40-hTDP1 cell growth loss with CPT; Potency, µM (top dose mostly 46.2 µM), without a hit: at the top dose activity change, negative = growth inhibition, actives largely listed as inhibitors; chicken DT40 Tdp1-/-;hTDP1 cells + 20 nM CPT, ATP luminescence, 48 h; 420,000 compounds, 12% hits; note: potency is the fitted concentration of half-maximal effect; nearly all actives have a fitted effect of over 55% in size
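Cell growth measured by CellTiter-Glo luminescence after a minimum 48 h, 37 C compound exposure with 20 nM CPT in Tdp1-knockout DT40 cells stably expressing hTDP1, seeded 400/well; qHTS titration format.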
HT1080 IDH1KD tx: kills HT-1080 cells with IDH1 knockdown; HT-1080 IDH1 knockdown viability, ATP luminescence, 48 h; Potency, µM (top dose mostly 46.1 µM), for inactives: top-dose activity, negative = toxicity, usual class: cytotoxic; 360,000 compounds, 2% hits;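 note: potency is the fitted concentration of half-maximal effect; 0% = DMSO wells and -100% = cell-free medium wells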
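Cytotoxicity counter-line: IDH1KD HT-1080, 48 h, CellTiter-Glo. Curves classed by r2, magnitude and activity.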
IL-1B inflam inh: blocks inflammasome-driven IL-1 beta release. THP-1 LPS/ATP IL-1B secretion, AlphaLISA, 16 h; hits give low values. activity change, % at 57.5 µM. 360,000 compounds, 4.7% hits; in the data active = activity change below about -50%; inconclusive = mostly about -30% to -49%
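Secreted IL-1B measured by AlphaLISA bead assay after 16 h compound exposure of THP-1 cells; compounds (final up to 57.5 uM) added 1 h before LPS (250 ng/mL) and ATP (1.25 mM) stimulation; lower signal means less secretion.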
TDP1 cell noCPT: qHTS for Inhibitors of human tyrosyl-DNA phosphodiesterase 1 (TDP1): qHTS in cells in absence of CPT; DT40 Tdp1-/- hTDP1 cells, no CPT, ATP luminescence, 48 h; Potency, µM (series often up to 46.2 µM), inactives show top-dose activity change, negative = growth inhibition, most hits filed as inhibitors; 420,000 compounds, 15% hits; AID 686978, 2013; note: potency is the fitted concentration of half-maximal effect; nearly all actives have a fitted effect of over 55% in size
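A cellular qHTS used chicken DT40 cells lacking endogenous Tdp1 but carrying stably transfected human TDP1. Compounds were applied without camptothecin, and cell growth kinetics were judged by ATP-dependent luminescence after ≥48 hr.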
* = called active by the depositor; ? = inconclusive; · = no result given; ! = not active in a repeat. Rows were chosen to be rich in hits. Some 19% of all compounds tested hit in one or more screens of this group. Unless noted, calls come from the whole dose curve; as a rule, active = well fitted curve in the direction sought with a large enough effect; inconclusive = small, poorly fitted or top-dose-only effect, or another doubt; inactive = no such curve, though single readings can be large; an effect the other way counts as inactive or inconclusive. Unless noted, % is set by controls: 0 for no effect and ±100 for the full control effect.

SMILES	HT1080-NT tox	TDP1 cell CPT	HT1080 IDH1KD tx	IL-1B inflam inh	TDP1 cell noCPT
CCn1c(SCC(=O)N2c3ccccc3Sc3ccccc32)nc2c1c(=O)n(C)c(=O)n2C	9.8%	?	-7.4%	18.8	?
CCN(Cc1ccccc1)S(=O)(=O)c1ccc(F)c(C(=O)Nc2cc(C)ccc2OC)c1	·	25.9µM*	·	·	?
COc1ccc(C(=O)NCC(=O)N2CCC(Cc3ccccc3)CC2)cc1OC	1.5%	?	4.4%	-10.6	?
C=CCn1c(C)cc(C(=O)CSc2nnc(NCc3ccccc3)s2)c1C	?	9.2µM*	?	-4.8	14.6µM*
CCOc1ccc(S(=O)(=O)Nc2cc(OC)ccc2OC)cc1	0.184µM*	0.366µM*	?	-3.6	0.326µM*
Cc1ccc(N2CCN(C(=O)c3ccc4c(Cl)c5c(nc4c3)CCCC5)CC2)c(C)c1	·	0.0%	·	·	-15.1%
C[C@@H]1CN([C@H](C)CO)C(=O)CCCn2nncc2CO[C@H]1CN(C)Cc1ccc2c(c1)OCCO2	8.3%	5.6%	1.9%	7.3	?
COc1ccc(Cl)cc1NS(=O)(=O)c1ccc(OC)c(OC)c1	8.6%	-5.4%	-2.2%	25.1	-5.4%
Cc1cc(C(=O)CSc2nc3ccccc3o2)c(C)n1C1CC1	9.3%	20.6µM*	1.3%	?	14.6µM*
Cn1c(=O)n(CCc2ccccc2)c(=O)c2c1nc1n2CCCN1CCc1ccccc1	23.1µM*	11.6µM*	29.1µM*	?	7.31µM*
CCOc1ccccc1NC(=O)c1sc(-n2nc(C)c(CCC(C)C)c2C)nc1C	·	-11.6%	·	·	-17.5%
O=C(Nc1ccc(Cc2ccncc2)cc1)c1cccs1	-0.6%	?	-12.1%	-75.3*	0.7%
CCOc1ncccc1C(=O)OCC(=O)c1cccs1	25.5%	-26.1%	4.9%	12.1	-9.8%
CCCCOc1ccccc1C1CC(=O)Nc2cc(C)c(C)cc21 (stereo unspecified)	·	14.6µM*	·	·	18.4µM*
COc1ccccc1Cn1ccn(CC(=O)Nc2c(C)cc(C)cc2C)c(=O)c1=O	·	-1.6%	·	·	-10.2%
CCOc1cc(CNCc2cc(OC)cc(OC)c2)ccc1OC	?	13µM*	?	-58.2*	8.2µM*
O=C(NNC(=O)OCc1ccccc1)OCc1ccccc1	5.4%	-2.0%	-11.1%	-7.1	-9.0%
CCOC(=O)N1CCN(C(=O)C[C@@H]2C[C@@]3(C(=O)OC)CC(C)(C)CC=C3N(Cc3ccc4c(c3)OCO4)C2=O)CC1	-10.1%	11.6µM*	-20.0%	-1.9	18.4µM*
COc1cc(C2C3=C(COC3=O)Oc3cc4c(cc32)OCO4)cc(OC)c1OC (stereo unspecified)	0.103µM*	0.184µM*	?	29.1	0.146µM*
CC1(C)Cc2c(cnn2-c2ccccc2)-c2c1c1ccccc1n2CC(O)CCl (stereo unspecified)	18.4µM*	?	20.6µM*	21.4	?
COc1cc2c(cc1OC)C(C)N(C(=O)C1COc3ccccc3O1)CC2 (stereo unspecified)	-10.6%	16.4µM*	-25.6%	-51.1*	25.9µM*
Cc1ccc(C)c(Nc2nc3c(S(=O)(=O)c4ccccc4)nnn3c3ccccc23)c1	-3.0%	-29.1%	11.4%	22.1	?
O=C(CN1CCOCC1)Nc1ccc2c(c1)CCC2	7.0%	?	13.3%	0.0	?
COc1ccc(C(CNC(=O)Cc2ccccc2Cl)N2CCCCC2)cc1 (stereo unspecified)	-5.1%	-16.3%	-14.5%	-52.3*	-3.9%
O=C(C[C@H]1CC[C@@H]2[C@H](COC[C@H](O)CN2Cc2cccc(F)c2)O1)NCc1cccc(F)c1	2.2%	?	10.8%	4.3	?
SMILES	HT1080-NT tox	TDP1 cell CPT	HT1080 IDH1KD tx	IL-1B inflam inh	TDP1 cell noCPT
CCOC(=O)/C=C1/SCC(=O)N1CC(=O)Nc1cccc(F)c1	0.4%	-19.5%	1.4%	-13.4	-24.6%
COc1cccc(-c2ccc3c(N)c(C(=O)c4ccc(Cl)cc4)sc3n2)c1	·	8.2µM*	·	·	7.31µM*
O=S(=O)(NCc1nc2cccnc2n1Cc1ccccc1)c1ccc2c(c1)CCCC2	·	?	·	·	20.6µM*
Cn1c(Cc2ccccc2)nnc1SCC(=O)NC1CCCC1	2.7%	-5.1%	3.7%	7.8	0.2%
CCc1nc(N)nc(N)c1-c1ccc(Cl)c([N+](=O)[O-])c1	?	0.184µM*	0.184µM*	-0.9	0.0517µM*
Cc1sc2ncnc(N3CCC(C(=O)N(C)CC(=O)Nc4ccccc4Cl)CC3)c2c1C	-6.6%	16.4µM*	-20.5%	0.0	23.1µM*
